Screening data: PubChem, several laboratories
Only some compounds are listed: those with a hit (about 1.9% of all), similar ones and a draw of the others.
GRK2 aptamer HTS: compounds blocking aptamer binding on GRK2 – biochemical, human GRK2, bead flow cytometry, HTS, primary screen; FAM-aptamer displacement from GRK2; inhibition of aptamer binding, % at 10 µM; 330,000 compounds, 0.59% hits;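 active = inhibition of aptamer binding above 40%, roughly 3 SD of noise, on plates passing a quality check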;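 note: median bead fluorescence of bound FAM aptamer so fluorescent compounds give negative values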
MLLE-PAM2 inh: inhibitors of PABP1 MLLE–PAM2 peptide binding, primary screen, biochemical, fluorescence polarization, FITC-PAM2, GST-MLLE. Polyadenylate-binding protein 1 (Homo sapiens), P11940. inhibition, % at 20 µM. 360,000 compounds, 0.36% hits; in the data active = inhibition above about 35%, passing the limit was not always enough;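 note: plate controls were DMSO wells with GST-MLLE for no effect and wells lacking GST-MLLE protein for full effect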
eIF4H inh: human eIF4H binding inhibitors, primary screen, translation initiation inhibitor project, biochemical, uHTS, fluorescence polarization | eIF4H fluorescence polarization binding assay | inhibition, % at 35 µM | 290,000 compounds, 0.94% hits;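 note: calls also rest on retests at 20 µM and on dose response follow-up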
PABP polyA inh: PABP poly(A) RNA binding inhibitors, primary screen, biochemical, fluorescence polarization, uHTS | 290,000 compounds, 1% hits | Polyadenylate-binding protein 1 (Homo sapiens), P11940 | inhibition, % at 35 µM;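 note: calls also rest on retests at 20 µM and on dose response follow-up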
PERK inhibitor: block of dimerizer-induced PERK translation repression, primary screen, PERK inhibitor project, CHO PERK-DD cells, SEAP luminescence, HTS. CHO PERK-DD fusion, SEAP luminescence translation reporter. inhibition, % at 5.6 µM. 220,000 compounds, 0.17% hits;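 active = inhibition above the mean inhibition of all tested compounds plus 3 SD, set separately per screening campaign, cut at about 2.9% in these data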;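 note: PERK kinase domain activated by AP20187 dimerizer at 100 nM; 0% = DMSO with dimerizer and 100% = rapamycin at 8.4 µM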
The depositor's hits bear a star. Unless noted, the rule behind the calls is not given here.

What do the screens show for `Cc1ccc(/C=N/NC(=O)C(O)c2ccccc2)o1` (stereo not drawn)?
GRK2 aptamer HTS: 1.0; MLLE-PAM2 inh: 11.4; eIF4H inh: 3.3; PABP polyA inh: 1.4; PERK inhibitor: 1.0

How did CCC(=O)NC(=S)Nc1cc(C(=O)O)ccc1OC do in these assays?
GRK2 aptamer HTS: 1.0; MLLE-PAM2 inh: 6.1; eIF4H inh: -4.0; PABP polyA inh: 11.8; PERK inhibitor: 0.6

How did Cc1csc(NC(=O)/C=C/c2ccco2)n1 do in these assays?
GRK2 aptamer HTS: 4.0; MLLE-PAM2 inh: -6.5; eIF4H inh: 81.8; PABP polyA inh: active; PERK inhibitor: 0.4

Results for Cc1cc2cc(C(c3nnnn3Cc3ccco3)N3CCc4ccccc43)c(=O)[nH]c2cc1C (stereo not drawn) ?
GRK2 aptamer HTS: 0.0; MLLE-PAM2 inh: -4.0; eIF4H inh: 26.2*; PABP polyA inh: 76.6*; PERK inhibitor: -0.6

Results for Cc1ccc(NC(=O)Cn2c(=O)c3cccn3c3ccccc32)c(Cl)c1 ?
GRK2 aptamer HTS: 0.0; MLLE-PAM2 inh: -6.0; eIF4H inh: -10.5; PABP polyA inh: -13.4

Results for c1ccc(N2CC3COc4ccccc4C3=N2)cc1 (stereo not drawn) ?
MLLE-PAM2 inh: 7.1

How did CCOc1ccccc1NC(=O)CCS(=O)(=O)c1ccc2c(c1)CC(C)N2C(C)=O (stereo not drawn) do in these assays?
GRK2 aptamer HTS: 1.0; MLLE-PAM2 inh: 15.3; eIF4H inh: -1.0; PABP polyA inh: 3.6

Results for O=C(Nc1ccc([N+](=O)[O-])cc1Cl)c1cc(Cl)ccc1O ?
GRK2 aptamer HTS: 0.0; MLLE-PAM2 inh: -1.1

What do the screens show for `COc1ccccc1-c1cccc([C@@H]2C[C@H]3[C@@H](CN2)CON3C)c1`?
MLLE-PAM2 inh: -12.9

What do the screens show for `Cc1ccc2cc(CN(CC3CCCO3)C(=S)NCc3ccco3)c(=O)[nH]c2c1C` (stereo not drawn)?
GRK2 aptamer HTS: 0.0; MLLE-PAM2 inh: -98.3; eIF4H inh: 3.9; PABP polyA inh: -6.4; PERK inhibitor: -0.9

What do the screens show for `Cc1ccc(NC(=O)c2ncn(CCCN3CCN(Cc4cccc5ccccc45)CC3)n2)cc1C`?
MLLE-PAM2 inh: 4.3

What do the screens show for `Fc1ccc(-c2csc(Nc3ccccn3)n2)cc1`?
GRK2 aptamer HTS: 1.0; MLLE-PAM2 inh: -4.4; eIF4H inh: 4.3; PABP polyA inh: -5.9

What do the screens show for `COc1ccc(OC(C)C(=O)N(C)Cc2nc(-c3cccc(C)c3)no2)cc1` (stereo not drawn)?
GRK2 aptamer HTS: 3.0; MLLE-PAM2 inh: -10.8; eIF4H inh: -8.4; PABP polyA inh: -6.2

How did CCOC(=O)CSC1=N/C(=C\c2cccnc2)C(=O)N1c1ccc(OC)cc1 do in these assays?
GRK2 aptamer HTS: 0.0; MLLE-PAM2 inh: 16.1; eIF4H inh: 0.2; PABP polyA inh: -4.5; PERK inhibitor: 1.0

How did CC(=O)O[C@]1(C(C)=O)CC[C@H]2[C@@H]3C=CC4=CC(=O)C=C[C@]4(C)[C@H]3CC[C@@]21C do in these assays?
GRK2 aptamer HTS: 2.0; MLLE-PAM2 inh: 1.6; eIF4H inh: 5.1; PABP polyA inh: 4.4

Results for O=C1C(Cl)=C(N2CCOCC2)C(=O)N1CCc1ccccc1 ?
GRK2 aptamer HTS: 3.0; MLLE-PAM2 inh: -5.3; eIF4H inh: 0.8; PABP polyA inh: 3.8; PERK inhibitor: 0.1

Results for CCOC(=O)CNc1nnc(SCC(=O)OCC)[nH]c1=O ?
GRK2 aptamer HTS: 0.0; MLLE-PAM2 inh: 45.9*; eIF4H inh: 0.5; PABP polyA inh: 4.8; PERK inhibitor: 0.4

What do the screens show for `O=C(Nc1ccc(Br)cn1)c1ccc(COc2c(F)c(F)cc(F)c2F)o1`?
GRK2 aptamer HTS: 0.0; MLLE-PAM2 inh: 9.6

What do the screens show for `CC1CCN(C(=O)CSc2nncn2C)CC1`?
GRK2 aptamer HTS: 0.0; MLLE-PAM2 inh: 2.4; eIF4H inh: 0.0; PABP polyA inh: -0.1; PERK inhibitor: 0.2

How did O=c1cc(-c2ccccc2)oc2cc(O)c(O)c(O)c12 do in these assays?
GRK2 aptamer HTS: 1.0; MLLE-PAM2 inh: -2.2

How did COc1ccc(-c2csc(NC(=S)NC(=O)/C=C/c3ccco3)n2)cc1OC do in these assays?
GRK2 aptamer HTS: 0.0; MLLE-PAM2 inh: 24.7; eIF4H inh: 88.7*; PABP polyA inh: 10.5*; PERK inhibitor: 0.6

What do the screens show for `COc1ccc(-c2ccc(/C=C3\C(=O)N(c4ccccc4)N=C3c3ccccc3)o2)c([N+](=O)[O-])c1`?
GRK2 aptamer HTS: 0.0; MLLE-PAM2 inh: 17.8; eIF4H inh: 3.6; PABP polyA inh: -0.6; PERK inhibitor: -1.0

What do the screens show for `NC(CO)(CO)COCc1ccccc1`?
GRK2 aptamer HTS: 1.0; MLLE-PAM2 inh: 9.9; eIF4H inh: 68.0; PABP polyA inh: 129.5*; PERK inhibitor: 1.2

Results for Cc1cccc(/N=C/c2sc3ccccc3c2O)n1 ?
GRK2 aptamer HTS: 0.0; MLLE-PAM2 inh: 14.2; eIF4H inh: 92.5; PABP polyA inh: 71.6; PERK inhibitor: 1.2

What do the screens show for `COC(=O)c1cc(NC(=O)c2ccccc2)c(=O)oc1C/C=N\OCc1ccc(Cl)cc1Cl`?
GRK2 aptamer HTS: 2.0; MLLE-PAM2 inh: -34.6; eIF4H inh: 72.1*; PABP polyA inh: 87.1*; PERK inhibitor: -0.6

How did C/C(=N\NC(=O)c1cc(O)ccc1O)c1cccc(NC(=O)c2cccc(Cl)c2)c1 do in these assays?
GRK2 aptamer HTS: 5.0; MLLE-PAM2 inh: 2.2; eIF4H inh: 85.0*; PABP polyA inh: 28.9*

How did Cc1ccc(/C=C2/Sc3ccc(C(=O)N4CCN(C)CC4)cc3NC2=O)cc1 do in these assays?
GRK2 aptamer HTS: 2.0; MLLE-PAM2 inh: 45.6*; eIF4H inh: 88.5; PABP polyA inh: 42.3*

Results for COc1ccc(OC)c(N=c2oc3c(OC)cccc3cc2C(=O)NCc2ccco2)c1 ?
GRK2 aptamer HTS: 0.0; MLLE-PAM2 inh: 14.8; eIF4H inh: 118.2*; PABP polyA inh: 113.7

Results for CCC(c1nc2ccccc2[nH]1)N(CCCn1ccnc1)C(=O)c1ccc(C(F)(F)F)cc1 (stereo not drawn) ?
MLLE-PAM2 inh: 5.2

How did COc1ccc(CC(=O)OC(C)C(=O)NC2CCCCC2C)cc1 (stereo not drawn) do in these assays?
MLLE-PAM2 inh: 2.1

Results for O=c1cc(-c2ccc(Br)cc2)[nH][nH]1 ?
GRK2 aptamer HTS: 1.0; MLLE-PAM2 inh: 15.6; eIF4H inh: -3.3; PABP polyA inh: -1.6; PERK inhibitor: 2.9*

Results for CCC1CCCCN1Cc1nc2c(c(=O)n(C)c(=O)n2C)n1Cc1ccccc1 (stereo not drawn) ?
GRK2 aptamer HTS: 1.0; MLLE-PAM2 inh: 8.2; eIF4H inh: -5.0; PABP polyA inh: -2.1; PERK inhibitor: 0.0
